# In PubChem BioAssay (NCI):
# Compounds without any hit were thinned out: in the full panel of roughly 79,000, 15% have a hit. Unmarked numbers belong to inactive results. Active and inactive are the calls of the source. Cut-off read from the data, not from the text of the source: active = growth inhibition above about 70%; inactive = the rest.
# What was measured:
# [1] = NCI Yeast Anticancer Drug Screen. Data for the rad52 strain (AID 147);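 note: 0% = growth of vehicle-treated control cultures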; settings: S. cerevisiae rad52 mutant growth inhibition, stronger effect = higher value
# Procedure, shortened: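 Compounds are applied to a genetically defined yeast strain lacking normal DNA damage repair, and inhibition of growth is expressed relative to cultures given vehicle only.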
# [2] = NCI Yeast Anticancer Drug Screen. Data for the wt1 strain (AID 149);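 note: 0% = growth of vehicle-treated wt1 cultures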; settings: S. cerevisiae wt1 strain (SPY 50644) growth inhibition, stronger effect = higher value
# Procedure, shortened: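 Readout: yeast growth inhibition, normalised to vehicle controls, in the wt1 strain exposed to test compounds.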
# [3] = NCI Yeast Anticancer Drug Screen. Data for the rad50EPP+ strain (AID 151);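 note: 0% = growth of vehicle-treated control cultures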; settings: S. cerevisiae rad50 mutant strain, stronger effect = higher value
# Procedure, shortened: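 Compounds were applied to the rad50EPP+ yeast strain, which bears a defined DNA repair alteration, and growth inhibition was determined relative to vehicle-treated cultures.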
# [4] = NCI Yeast Anticancer Drug Screen. Data for the mgt1 strain (AID 153); settings: S. cerevisiae mgt1 mutant growth inhibition, stronger effect = higher value
# Procedure, shortened: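 Strain: mgt1 yeast, one of a set carrying defined DNA damage repair or cell cycle control alterations. Compound-treated growth compared with vehicle.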
# [5] = NCI Yeast Anticancer Drug Screen. Data for the rad50 strain (AID 155);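 note: 0% = growth of vehicle-only cultures of the same strain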; settings: S. cerevisiae rad50 strain growth inhibition, stronger effect = higher value
# Procedure, shortened: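 Compounds were tested on a yeast strain with an engineered DNA damage repair alteration; the reported value is growth inhibition normalised to vehicle treatment.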
# [6] = NCI Yeast Anticancer Drug Screen. Data for the mec2-1 strain (AID 157); settings: S. cerevisiae mec2-1 strain, stronger effect = higher value
# Procedure, shortened: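 Strain: mec2-1 (DNA repair/cell cycle alteration). Compound exposure, then growth measured; inhibition expressed relative to vehicle.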
# [7] = NCI Yeast Anticancer Drug Screen. Data for the rad14 strain (AID 159);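 note: 0% = growth of vehicle-treated control cultures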; settings: S. cerevisiae rad14 strain growth inhibition, stronger effect = higher value
# Procedure, shortened: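 Compound-treated yeast with a defined DNA-repair lesion; growth inhibition normalised to vehicle-treated cultures.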
# [8] = NCI Yeast Anticancer Drug Screen. Data for the CLN2oe strain (AID 163);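 note: 0% = growth of vehicle-only control cultures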; settings: S. cerevisiae CLN2oe strain, stronger effect = higher value
# Procedure, shortened: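 Growth of a genetically modified yeast strain is measured after compound exposure and compared with cultures given vehicle alone.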
# [9] = NCI Yeast Anticancer Drug Screen. Data for the cln2 rad14 strain (AID 165);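 note: 0% = growth equal to vehicle treated cultures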; settings: S. cerevisiae cln2 rad14 strain, stronger effect = higher value
# Procedure, shortened: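 Compounds are applied to the cln2 rad14 yeast strain, and growth is then compared with that of vehicle-treated cultures to give inhibition.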
# [10] = NCI Yeast Anticancer Drug Screen. Data for the bub3 strain (AID 167); settings: S. cerevisiae bub3 mutant strain, stronger effect = higher value
# Procedure, shortened: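 Growth of a checkpoint-deficient yeast mutant is measured after compound exposure. Values represent inhibition relative to vehicle.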
# [11] = NCI Yeast Anticancer Drug Screen. Data for the wt2 strain (AID 169);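 note: 0% = growth of vehicle-treated yeast cultures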; settings: S. cerevisiae wt2 strain growth inhibition, stronger effect = higher value
# Procedure, shortened: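 This strain belongs to a panel of yeast strains with defined genetic alterations in DNA damage repair or cell cycle control. Compounds are applied, and growth inhibition is measured against vehicle-treated cultures.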
# [12] = NCI Yeast Anticancer Drug Screen. Data for the mlh1 strain (AID 171);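 note: 0% = growth of vehicle-treated control cultures of the same strain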; settings: S. cerevisiae mlh1 strain growth inhibition, stronger effect = higher value
# Procedure, shortened: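 Growth of the mutant yeast strain after compound exposure, expressed as inhibition relative to vehicle-only controls.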
# [13] = NCI Yeast Anticancer Drug Screen. Data for the sgs1 strain (AID 173);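 note: 0% = growth of vehicle-only control cultures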; settings: S. cerevisiae sgs1 mutant, stronger effect = higher value
# Procedure, shortened: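 Growth of a yeast strain bearing a defined genetic alteration is measured after compound treatment. Inhibition is expressed relative to vehicle-only controls.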
# [14] = NCI Yeast Anticancer Drug Screen. Data for the mlh1 rad18 strain (AID 175); settings: S. cerevisiae mlh1 rad18 strain growth inhibition, stronger effect = higher value
# Procedure, shortened: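 Read-out is yeast growth inhibition, calculated against vehicle-only controls. The compound was applied to a strain engineered with DNA damage repair alterations.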
# [15] = NCI Yeast Anticancer Drug Screen. Data for the rad18 strain (AID 177); settings: S. cerevisiae rad18 mutant growth inhibition, stronger effect = higher value
# Procedure, shortened: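 Growth of the mutant yeast strain after compound exposure, normalised to vehicle-only cultures.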
# [16] = at 5.0 µM (retest, dose inferred, filed as 0.5)
# [17] = at 50.0 µM (retest, dose inferred, filed as 5.0)
smiles,measurement,setting,value
S=C(N/N=C/c1ccccn1)Nc1ccc(Cl)cc1,growth inhibition,[1]; at 1.2 µM,-5%
same,growth inhibition,[1]; at 3.7 µM,-5%
same,growth inhibition,[1]; at 11.0 µM,-3%
same,growth inhibition,[1]; at 33.0 µM,15%
same,growth inhibition,[1]; at 100.0 µM,59%
same,growth inhibition,[2]; at 1.2 µM,-7%
same,growth inhibition,[2]; at 3.7 µM,-5%
same,growth inhibition,[2]; at 11.0 µM,-5%
same,growth inhibition,[2]; at 33.0 µM,8%
same,growth inhibition,[2]; at 100.0 µM,42%
same,growth inhibition,[3]; at 1.2 µM,-3%
same,growth inhibition,[3]; at 3.7 µM,-3%
same,growth inhibition,[3]; at 11.0 µM,1%
same,growth inhibition,[3]; at 33.0 µM,-6%
same,growth inhibition,[3]; at 100.0 µM,-12%
same,growth inhibition,[4]; at 1.2 µM,-7%
same,growth inhibition,[4]; at 3.7 µM,-7%
same,growth inhibition,[4]; at 11.0 µM,9%
same,growth inhibition,[4]; at 33.0 µM,16%
same,growth inhibition,[4]; at 100.0 µM,59%
same,growth inhibition,[5]; at 1.2 µM,-5%
same,growth inhibition,[5]; at 3.7 µM,-7%
same,growth inhibition,[5]; [16],-7%
same,growth inhibition,[5]; at 11.0 µM,-27%
same,growth inhibition,[5]; at 33.0 µM,19%
same,growth inhibition,[5]; [17],95% (active)
same,growth inhibition,[5]; at 50.0 µM,55.5%
same,growth inhibition,[5]; at 100.0 µM,59%
same,growth inhibition,[6]; at 1.2 µM,-5%
same,growth inhibition,[6]; at 3.7 µM,-6%
same,growth inhibition,[6]; [16],71% (active)
same,growth inhibition,[6]; at 11.0 µM,-3%
same,growth inhibition,[6]; at 33.0 µM,10%
same,growth inhibition,[6]; [17],95% (active)
same,growth inhibition,[6]; at 50.0 µM,56.2%
same,growth inhibition,[6]; at 100.0 µM,63%
same,growth inhibition,[7]; at 1.2 µM,-3%
same,growth inhibition,[7]; at 3.7 µM,0%
same,growth inhibition,[7]; at 11.0 µM,0%
same,growth inhibition,[7]; at 33.0 µM,27%
same,growth inhibition,[7]; at 100.0 µM,80% (active)
same,growth inhibition,[8]; at 1.2 µM,-3%
same,growth inhibition,[8]; at 3.7 µM,-14%
same,growth inhibition,[8]; at 11.0 µM,-12%
same,growth inhibition,[8]; at 33.0 µM,11%
same,growth inhibition,[8]; at 100.0 µM,79% (active)
same,growth inhibition,[9]; [16],38%
same,growth inhibition,[9]; [17],90% (active)
same,growth inhibition,[9]; at 50.0 µM,71.9% (active)
same,growth inhibition,[10]; at 1.2 µM,-5%
same,growth inhibition,[10]; at 3.7 µM,0%
same,growth inhibition,[10]; [16],19%
same,growth inhibition,[10]; at 11.0 µM,-2%
same,growth inhibition,[10]; at 33.0 µM,-3%
same,growth inhibition,[10]; [17],96% (active)
same,growth inhibition,[10]; at 50.0 µM,79.6% (active)
same,growth inhibition,[10]; at 100.0 µM,49%
same,growth inhibition,[11]; at 1.2 µM,-6%
same,growth inhibition,[11]; at 3.7 µM,-6%
same,growth inhibition,[11]; at 11.0 µM,-4%
same,growth inhibition,[11]; at 33.0 µM,9%
same,growth inhibition,[11]; at 100.0 µM,39%
same,growth inhibition,[12]; at 1.2 µM,-5%
same,growth inhibition,[12]; at 3.7 µM,-9%
same,growth inhibition,[12]; at 11.0 µM,-5%
same,growth inhibition,[12]; at 33.0 µM,12%
same,growth inhibition,[12]; at 100.0 µM,51%
same,growth inhibition,[13]; at 1.2 µM,-5%
same,growth inhibition,[13]; at 3.7 µM,-4%
same,growth inhibition,[13]; at 11.0 µM,-2%
same,growth inhibition,[13]; at 33.0 µM,22%
same,growth inhibition,[13]; at 100.0 µM,66%
same,growth inhibition,[14]; [16],44%
same,growth inhibition,[14]; [17],95% (active)
same,growth inhibition,[14]; at 50.0 µM,78.8% (active)
same,growth inhibition,[15]; at 1.2 µM,-6%
same,growth inhibition,[15]; at 3.7 µM,-3%
same,growth inhibition,[15]; at 11.0 µM,-5%
same,growth inhibition,[15]; at 33.0 µM,2%
same,growth inhibition,[15]; at 100.0 µM,67%
